# Measured values: PubChem BioAssay AID1851 (National Center for Advancing Translational Sciences (NCATS), 2009)
# Hit rate of the full screen: of about 16,000 compounds, about 2,600 (16%) were called active. Not shown: some 20% with an inconclusive outcome. A selection follows. A number with no mark means an inactive call. Calls come from the whole dose curve; as a rule, active = well fitted curve in the direction sought with a large enough effect; inconclusive = small, poorly fitted or top-dose-only effect, or effect the other way; inactive = no such curve, though single readings can be large or run the other way.
# Target: Cytochrome P450 2D6 (Homo sapiens) (UniProt P10635)
# Assay: Cytochrome panel assay with activity outcomes
# Settings: recombinant CYP, pro-luciferin dealkylation, luminescence, p450-cyp2d6; series mostly up to 57.1 µM; activity, negative = inhibition: at the top concentration
# % is set by controls: 0 for no effect and ±100 for the full control effect.
# Sequence of Cytochrome P450 2D6 (Homo sapiens) (P10635 whole entry, looked up): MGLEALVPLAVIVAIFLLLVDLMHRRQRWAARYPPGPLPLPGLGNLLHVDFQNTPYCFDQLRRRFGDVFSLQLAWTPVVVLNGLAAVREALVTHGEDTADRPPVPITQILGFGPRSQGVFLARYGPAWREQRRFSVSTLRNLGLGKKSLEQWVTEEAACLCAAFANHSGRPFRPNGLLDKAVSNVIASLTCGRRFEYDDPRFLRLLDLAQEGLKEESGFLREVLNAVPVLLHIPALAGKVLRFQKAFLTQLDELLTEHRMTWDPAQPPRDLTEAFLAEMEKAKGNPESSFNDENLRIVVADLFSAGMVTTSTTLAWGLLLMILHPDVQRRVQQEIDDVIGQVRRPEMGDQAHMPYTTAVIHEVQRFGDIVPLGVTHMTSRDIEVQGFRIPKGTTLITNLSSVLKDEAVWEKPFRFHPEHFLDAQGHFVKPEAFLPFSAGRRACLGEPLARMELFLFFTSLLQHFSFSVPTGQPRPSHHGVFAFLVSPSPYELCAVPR
SMILES,"activity, negative = inhibition",AC50
CCCCc1c2ccccc2nc2[nH]c3ccccc3c12,-9.3%,
NC(N)=NC(N)=Nc1ccccc1,2.4%,
CC1=CC(=O)C=CC1(C)C(Cl)(Cl)Cl (stereo not drawn),-29%,
CCSc1nc2ccccc2n1C(=O)/C=C\c1ccc(OC)c(OC)c1,-26.1%,
CCCn1nc2cc(C(=O)NCCc3ccc(C)cc3)ccc2c1OCC,,3.55 µM (active)
CSc1nncc(-c2ccc(F)c(F)c2)n1,29.6%,
CNC(=O)/C(C#N)=c1\s/c(=C/C(=O)OC)c(=O)n1-c1ccccc1,-26.3%,
COc1ccc(S(=O)(=O)N2CC3CCCN3c3ccc(C(F)(F)F)cc32)cc1 (stereo not drawn),-19.1%,
CN(C)S(=O)(=O)Oc1ccccc1C(=O)Nc1cccc(C(F)(F)F)c1,5.28%,
CC(=O)Nc1ccc(S(=O)(=O)NCCc2ccc(F)cc2)cc1,,15.8 µM (active)
Cc1cc(Cl)nc(NC(=O)CSc2ccc(Cl)cc2)n1,18.7% [at 11.4 µM],
O=C1C2=CC[C@@H]3C(=O)N(c4ccc(F)cc4F)C(=O)[C@H]3[C@H]2[C@H](O)[C@H]2O[C@H]12,6.42% [at 11.4 µM],
CC(C)(C)CC(=O)NC(=S)Nc1ccccc1C(F)(F)F,-40.1%,
CCCC/C=C/C(NC(=O)Oc1cccc(C(F)(F)F)c1)c1ccccc1 (stereo not drawn),,1 µM (active)
Cc1ccc(OCC(=O)NNC(=O)C2CCN(c3ncccn3)CC2)cc1,-28%,
NCC(=O)Nc1ccccc1,-0.269% [at 11.4 µM],
CCC[C@H]1C[C@H](C(=O)N[C@H]([C@@H]2O[C@H](SC)[C@@H](O)[C@H](O)[C@@H]2O)[C@H](C)O)N(C)C1,2.09% [at 25.6 µM],
NC(N)=NC(N)=Nc1ccccc1 (tested in a mixture with another compound),-8.99% [at 11.4 µM],
Cc1ccc(/C=N/NC(=O)CSc2nc3ccccc3n2C)s1,,7.08 µM (active)
COc1ccc(C(=O)NCS(=O)(=O)c2ccc(C)cc2)cc1,-15.2%,
CCc1ccccc1NC(=O)CSc1nc(-c2ccccc2)nn1C(=O)c1cccc([N+](=O)[O-])c1,,10 µM (active)

SMILES,"activity, negative = inhibition",AC50
O=C(Nc1ccccc1)N1CCCC(c2nc(-c3ccc(F)cc3)no2)C1 (stereo not drawn),-28.6%,
Clc1ccccc1CSc1nnc(/C=C/c2ccccc2)o1,-13.5%,
COc1ccc(Oc2ncc3nc(C)c(=O)n(-c4ccc(OC)cc4)c3n2)cc1,-5.24%,
Cc1oc(-c2ccccc2Cl)nc1CSCC(=O)NC1CC1,-21.5%,
CN(Cc1ccco1)c1ncnc2ccc(-c3ccccc3C(F)(F)F)cc12,,10 µM (active)
COC(=O)c1sc2ncccc2c1OCc1c(Cl)cccc1Cl,-22.2%,
CCOC(=O)C1C(=O)C=C(c2ccc(NS(C)(=O)=O)cc2)CC1c1ccco1 (stereo not drawn),-19.3%,
CCOC(=O)C1=C(C)NC(C)=C(C(=O)OCC)C1c1sccc1C,-25.9%,
Cc1ccc(C(C(=O)NCc2ccco2)N(C(=O)CNC(=O)c2cccs2)c2ccc(C)cc2C)cc1 (stereo not drawn),21.5%,
CCCCCCCC/C=C\CCCCCCCC(=O)NCCc1ccc(O)c(O)c1,-17.6%,
C=CC(C)(C)c1[nH]c2ccccc2c1C1=C(O)C(=O)C(c2c[nH]c3c(CC=C(C)C)cccc23)=C(O)C1=O,,0.00631 µM (active)
CCn1c(C)nc2cc(S(=O)(=O)C(F)F)ccc21,-10.5%,
Cn1c(=O)n(C)c2cc(/C=N/NC(=O)c3ccc(Cl)cc3Cl)ccc21,11.9%,
Cc1cc(N)n2ncc(-c3ccc(Cl)cc3)c2n1,3.39%,
FC(F)(F)c1cccc(-c2nc3nc(Cl)c(Cl)nc3[nH]2)c1,-1.57% [at 11.4 µM],
COC(=O)C/C=C\[C@@H](C)[C@@H](/C=N\OC[C@@H](C)[C@H](OCc1ccccc1)C(C)C)OC,-9.09% [at 11.4 µM],
COc1ccc(CNc2ccnc(-c3ccc(C(=O)N(C)C)cc3)n2)c(OC)c1,-5.55%,
c1ccc2c(N3CCNCC3)nc(-c3ccc4c(c3)OCO4)nc2c1,,3.16 µM (active)
CC(C)=CCC/C(C)=C/CC/C(C)=C/CSc1ccccc1C(=O)O,6.75%,
CN(C)C(=O)Oc1cccc([N+](C)(C)C)c1,3.32%,
COc1ccc2c(Cl)cc(NC(=S)Nc3ccccc3)nc2c1,-18.8% [at 11.4 µM],

SMILES,"activity, negative = inhibition",AC50
COc1ccc(C(C(=O)NC2CCCC2)N(C(=O)c2snc(-c3ccc(F)cc3)c2N)c2ccc(F)cc2)cc1 (stereo not drawn),-4.46%,
COc1ccc(NC(=O)C2c3cc(OC)c(OC)cc3C(=O)N(C)C2c2cccnc2)cc1OC (stereo not drawn),-3%,
S[C@@H]1CCCN(Cc2ccccc2)C1,,0.794 µM (active)
CCCC[P+](CCCC)(CCCC)Cc1ccc(NC(=O)[C@@H](Cc2ccc3ccccc3c2)NC(=NC2CCCCC2)NC2CCCCC2)cc1,15.3%,
CCN(CC)CCCN(Cc1cc2ccc(C)c(C)c2[nH]c1=O)C(=O)NC1CCCCC1,-20.3%,
COc1ccc(OC)c(NC(=O)c2cc3n(n2)C(C(F)(F)F)CC(c2ccc4c(c2)OCO4)N3)c1 (stereo not drawn),14.3%,
Cc1ccc(C)n1CCN1CCN(CC(=O)Nc2cc(C(F)(F)F)ccc2Cl)CC1,,11.2 µM (active)
Cc1ccc(S(=O)(=O)O/N=C2/CCCc3occc32)cc1,-14.7%,
Cc1cc(N2C(=O)C(O)=C(C(=O)c3ccco3)C2c2ccc(O)cc2)no1 (stereo not drawn),-0.185%,
C=CCSc1nc(Oc2ccccc2)c2sccc2n1,-26.5%,
CC(C)(CO)Cc1cc(C(C)(C)C)c(O)c(C(C)(C)C)c1,-3.84%,
O=C(NNC(=O)c1ccccc1O)c1ccc(Cl)cc1,,2.82 µM (active)
COCCNc1nc(-c2cccc(OC)c2)nc2ccccc12,,20 µM (active)
CN1CCN([C@@H]2Cc3ccccc3Sc3ccc(Cl)cc32)CC1,,0.398 µM (active)
Cc1cccc(NC(=S)NC(=O)c2cc(-c3ccccc3)nc3ccccc23)c1,17.4%,
O=c1[nH][nH]c(C(F)(F)F)c1C=Nc1cccc(Cl)c1,-0.732%,
COc1cccc(C(=O)NCCN2CCOCC2)c1,-17.2%,
CCCCCCCCCCn1c2c(c(=N)c3c1CCC3)CCC2,,3.55 µM (active)
CCOC(=O)C1CCCN(C(=O)/C=C/c2cccc([N+](=O)[O-])c2)C1 (stereo not drawn),-18.6%,
O=C(NCC1CCCO1)C(c1cccnc1)N(C(=O)Cc1cccs1)c1cccnc1 (stereo not drawn),11.9%,
COc1cccc(Nc2ncc3nc(C)c(=O)n(-c4ccccc4)c3n2)c1,-7.35%,
